Among the data in PubChem BioAssay are z-score and composite z-score values, retold here.

Assay [1] in a line: HepG2 liver cancer cell viability effects, profiling panel, resazurin fluorescence, 24 h, PK04 Diversity Set (AID 1172). Note: test concentration not given here. The settings on record: higher = more signal.
A short description of assay [2]: basal S. cerevisiae growth modulation, no modifier, primary screen, OD600, strain BY4716, 24 h, basal condition (AID 1173). The settings on record: OD600, 24 h, higher = more signal, called active from +8 up or from −8 down.
The nature of assay [3]: MM1S myeloma cell viability, profiling panel, resazurin fluorescence, basal, 24 h, PK04 Diversity Set (AID 1174).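 Note: MM1S multiple myeloma cell line; test concentration not given here.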 The settings on record: higher = more signal, called active from +8 up or from −8 down. A general note: The colour change of resazurin is a common sign of viable cells or microbes.
The target of assay [4] is Dihydroorotate dehydrogenase (quinone), mitochondrial (Plasmodium falciparum (isolate 3D7)) (UniProt Q08210). Description: PfDHODH enzyme inhibitors, primary screen, biochemical, C-terminal His tag, absorbance 600 nm (AID 1175).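 Note: recombinant parasite enzyme with a five histidine tag at its C terminus; test concentration not given here.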 The note with it: DCIP absorbance 600 nm, higher = more signal, called active from +8 up or from −8 down.
A short description of assay [5]: P. aeruginosa biofilm formation inhibitors, primary screen, strain PAO1, LB-PBS medium, absorbance 600 nm (AID 1176). Note: test concentration not given here. The note with it: P. aeruginosa PAO1 growth/biofilm, A600, 12 h; higher = more signal.
The nature of assay [6]: S. cerevisiae RM11-1a growth modifiers, primary screen, strain RM11-1a, OD600, basal, 24 h (AID 1177).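 Note: cultures grown under basal conditions with no added stressor; test concentration not given here.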 The settings on record: OD600, 24 h, higher = more signal, called active from +8 up or from −8 down.
Assay [7] is described as follows: E. coli acrAB mutant growth effects, primary screen, E. coli filamentation inducers, strain DRC39, OD650, 24 h (AID 1178).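 Note: growth measured as culture turbidity by optical density at 650 nm; test concentration not given here.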 The note with it: higher = more signal, called active from +8 up or from −8 down.
A short description of assay [8]: E. coli acrAB mutant growth effects, primary screen, E. coli filamentation inducers, strain DRC39, OD650, 48 h (AID 1179).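 Note: screen aims at cell division blockers that make cells filament.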 The settings on record: E. coli DRC39 delta-acrAB growth, higher = more signal, called active from +8 up or from −8 down.
Assay [9] in a line: RPMI8226 myeloma cell viability, profiling panel, resazurin fluorescence, basal, 24 h, PK04 Diversity Set (AID 1180).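 Note: RPMI8826 multiple myeloma cell line at 5000 cells per well; test concentration not given here.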 The note with it: higher = more signal.
Assay [10] addresses E3 ubiquitin-protein ligase XIAP (Homo sapiens) (UniProt P98170). Description: XIAP binders, primary screen, biophysical, small-molecule microarray, fluorescence 635 nm (AID 1181).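 Note: score merges 667 nm emission and signal to noise over triplicate slides.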 The note with it: small-molecule microarray binding, higher = more signal.

Active and inactive are the calls of the source. Unless noted, the rule behind the calls is not given here.

Chain of Dihydroorotate dehydrogenase (quinone), mitochondrial (Plasmodium falciparum (isolate 3D7)) (Q08210 whole entry, looked up): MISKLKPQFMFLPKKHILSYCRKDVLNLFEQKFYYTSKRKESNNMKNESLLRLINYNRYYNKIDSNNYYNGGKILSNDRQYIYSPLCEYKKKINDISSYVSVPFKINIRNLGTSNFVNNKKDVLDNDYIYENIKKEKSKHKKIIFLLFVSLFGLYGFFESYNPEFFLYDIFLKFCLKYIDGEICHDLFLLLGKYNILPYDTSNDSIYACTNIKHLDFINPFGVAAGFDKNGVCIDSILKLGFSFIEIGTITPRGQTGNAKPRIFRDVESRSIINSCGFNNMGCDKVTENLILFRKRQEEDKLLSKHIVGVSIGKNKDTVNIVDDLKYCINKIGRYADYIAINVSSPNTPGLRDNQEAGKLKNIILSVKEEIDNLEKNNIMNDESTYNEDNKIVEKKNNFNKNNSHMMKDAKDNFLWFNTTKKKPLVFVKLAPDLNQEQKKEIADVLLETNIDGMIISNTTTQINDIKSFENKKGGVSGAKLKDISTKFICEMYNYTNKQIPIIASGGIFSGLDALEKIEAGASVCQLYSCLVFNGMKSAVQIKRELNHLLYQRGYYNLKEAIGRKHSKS
Chain of E3 ubiquitin-protein ligase XIAP (Homo sapiens) (P98170 whole entry, looked up): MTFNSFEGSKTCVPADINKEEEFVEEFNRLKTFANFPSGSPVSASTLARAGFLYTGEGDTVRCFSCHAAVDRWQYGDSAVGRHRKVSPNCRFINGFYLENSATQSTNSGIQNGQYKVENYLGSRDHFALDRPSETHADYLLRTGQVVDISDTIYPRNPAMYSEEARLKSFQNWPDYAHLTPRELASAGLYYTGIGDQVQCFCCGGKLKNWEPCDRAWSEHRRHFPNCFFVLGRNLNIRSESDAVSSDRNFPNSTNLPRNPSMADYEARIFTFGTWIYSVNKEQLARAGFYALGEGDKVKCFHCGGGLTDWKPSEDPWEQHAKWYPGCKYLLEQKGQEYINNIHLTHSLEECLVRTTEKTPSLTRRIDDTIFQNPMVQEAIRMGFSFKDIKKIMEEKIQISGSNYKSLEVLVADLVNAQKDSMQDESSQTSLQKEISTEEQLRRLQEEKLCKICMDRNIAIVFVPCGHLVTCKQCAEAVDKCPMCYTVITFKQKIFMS

For `C#C[C@@H](CC)O[Si](C#CCCCC#N)(C(C)C)C(C)C`, the z-score in assay [1] is -0.276; in [2], -17.4 (active); in assay [3], -0.651 (inactive); in assay [5] it was 0.113 (inactive); in [6], -2.5 (inactive); in assay [7] it was 0.0725 (inactive). The z-score in [8] is 0.173 (inactive); in assay [9] it was -0.221. In addition, the composite z-score is -1.06 (inactive) in [4] and -0.142 in assay [10].
For the compound `NCCCCCNC(=O)[C@H]1C[C@H]2C(=O)N[C@@H](Cc3ccccc3)C(=O)N2[C@H]1c1ccc(O)cc1`, the z-score was -0.255 in assay [1]; -0.53 (inactive) in [2]; -0.115 (inactive) in assay [3]; 0.351 (inactive) in assay [5]; -0.334 (inactive) in [6]; 0.442 (inactive) in [7]. In addition, the z-score is 0.69 (inactive) in assay [8] and -0.518 in assay [9]. The results for the composite z-score in assay [4] and in assay [10] were 1.21 (inactive) and 0.157, respectively.
Take `CC(C)C(=C=CC[C@@H](O)c1cccc(OCCO)c1)C[C@@H](O)c1ccccn1`: the z-score in assay [1] is 0.828; in assay [2], -1.02 (inactive); in assay [3], 0.642 (inactive); in assay [5], -0.0342 (inactive); in [6], 0.488 (inactive); in [7] it was 0.267 (inactive). Moreover, the z-score is -0.158 (inactive) in assay [8] and 0.463 in assay [9]. Moreover, the composite z-score was -6.55 (inactive) in [4] and 0.127 in [10].
Take `CN(C)CCCC[C@@H]1NC(=O)[C@@H]2C[C@H](C(=O)O)[C@H](c3cccc(OCCO)c3)N2C1=O`: the z-score was -0.0398 in assay [1]; -0.79 (inactive) in assay [2]; 0.472 (inactive) in assay [3]; 0.808 (inactive) in [5]; -0.547 (inactive) in assay [6]; -0.175 (inactive) in assay [7]. Further, the figures for the z-score in [8] and in assay [9] were 0.494 (inactive) and 0.259, respectively. For the same compound, the composite z-score in assay [4] is -0.126 (inactive); in [10] it was -0.0398.
`C=CCNC(=O)[C@H]1[C@@H]2C(=O)O[C@@H](c3ccccc3)[C@@H](c3ccccc3)N2[C@@H](c2ccc(OCCO)cc2)[C@]12C(=O)Nc1ccc(C#CCNC(N)=O)cc12`: the z-score in assay [1] is -0.598; in [2], 2.3 (inactive); in [3], 0.0869 (inactive); in [5], 1.99 (inactive); in [6], 3.25 (inactive); in assay [7], -0.575 (inactive). Besides, the z-score is -1.22 (inactive) in assay [8] and 0.687 in [9]. For the same compound, the composite z-score is 0.428 (inactive) in assay [4] and -0.163 in assay [10].
Turning to `CCCCCCCCCCC(O)C1C=CC2C(=O)N(c3ccccc3)C(=O)C2N1Nc1ccccc1F` (stereo not given), the z-score in assay [1] is 0.0366; in assay [2] it was 0.864 (inactive); in assay [3], -0.361 (inactive); in [5] it was 0.819 (inactive); in assay [6] it was 0.719 (inactive); in [7] it was -0.717 (inactive). For the same compound, the z-score is 0.555 (inactive) in [8] and -0.335 in assay [9]. The composite z-score in assay [4] is 0.742 (inactive); in assay [10] it was 0.174.
As to `COC(=O)C1=CC(CCCO)=CC(c2ccc(CN3CCCC3)cc2)N(Cc2cc3c(cc2Br)OCO3)C=C1C(=O)OC` (stereo not given), the z-score in [1] is 0.3; in assay [2] it was 0.0793 (inactive); in assay [3] it was -0.119 (inactive); in assay [5], 0.214 (inactive); in [6], 0.73 (inactive); in assay [7] it was 0.463 (inactive). The values for the z-score in [8] and in [9] were 0.67 (inactive) and -0.0377, respectively. The composite z-score was 0.214 (inactive) in [4] and -0.0102 in [10].
For `CN(C)CCCNC(=O)[C@@H]1c2ccccc2C(=O)N(C2CCCCC2)[C@H]1c1ccc(CO)cc1`, the z-score in [1] was 0.848; in [2], -0.737 (inactive); in assay [3] it was 0.749 (inactive); in assay [5], 0.0714 (inactive); in assay [6], 0.409 (inactive); in assay [7], -0.101 (inactive). Besides, the z-score was 0.515 (inactive) in assay [8] and 0.988 in assay [9]. Besides, the composite z-score in assay [4] is -0.151 (inactive); in assay [10] it was -0.157.
On to `CCCCCN1CC=CC23O[C@@H]4C=CCOC(=O)[C@@H]4[C@H]2C(=O)N(CCO)[C@@H]3C1=O` (stereo not given in full), for which the z-score was 0.815 in [1]; 0.201 (inactive) in [2]; 0.0974 (inactive) in assay [3]; 0.398 (inactive) in assay [5]; -0.454 (inactive) in assay [6]; -0.0666 (inactive) in [7]. Also, the z-score in assay [8] is -0.193 (inactive); in assay [9], 0.229. Besides, the composite z-score in assay [4] is -0.693 (inactive); in assay [10] it was 0.307.
As to `COCCOC(=O)N1C(=O)[C@@]2(c3cc(C#Cc4ccc(OC)cc4)ccc31)[C@H](c1ccc(OCCO)cc1)N1[C@H](c3ccccc3)[C@H](c3ccccc3)OC(=O)[C@H]1[C@@H]2C(=O)Nc1nc2ccccc2s1`, the z-score in assay [1] is 1.62; in assay [2], 1.21 (inactive); in assay [3], -0.606 (inactive); in assay [5], 1.5 (inactive); in assay [6], 1.56 (inactive); in assay [7], 0.0318 (inactive). For the same compound, the z-score in assay [8] is -0.389 (inactive); in assay [9], 0.46. Besides, the composite z-score in assay [4] was -1 (inactive); in assay [10], 0.259.
`COC(=O)C1=CC(CCCO)=CC(C)N(Cc2cccc(OC(F)(F)F)c2)C=C1C(=O)OC` (stereo not given): the z-score is 0.0252 in assay [1]; -1.78 (inactive) in [2]; -0.0934 (inactive) in [3]; 0.227 (inactive) in assay [5]; 0.0728 (inactive) in assay [6]; 1.38 (inactive) in [7]. Further, the z-score in assay [8] is 1.21 (inactive); in assay [9], -0.123. Further, the composite z-score in assay [4] was -2.73 (inactive); in assay [10], 0.365.
Turning to `CN1C(=O)C2C=CC(C(O)c3cc(C(F)(F)F)cc(C(F)(F)F)c3)N(NC(=O)OC(C)(C)C)C2C1=O` (stereo not given), the z-score was -0.725 in [1]; -0.752 (inactive) in assay [2]; -0.117 (inactive) in assay [3]; -0.379 (inactive) in assay [5]; 0.215 (inactive) in assay [6]; -0.676 (inactive) in assay [7]. Further, the z-score in [8] was -1.22 (inactive); in assay [9], 0.349. In addition, the figures for the composite z-score in assay [4] and in assay [10] were -0.251 (inactive) and 0.394, respectively.
With `C=C(C(=O)CC[C@@H](OC(=O)c1ccccc1-c1ccccc1C(=O)O)c1ccccc1OCCO)C(C)C`, the z-score in assay [1] is 0.942; in [2] it was -2.55 (inactive); in assay [3], 0.132 (inactive); in assay [5] it was 0.743 (inactive); in assay [6] it was -0.639 (inactive); in assay [7], 0.475 (inactive). For the same compound, the z-score in assay [8] was 0.13 (inactive); in assay [9], 0.131. Moreover, the composite z-score is -1.52 (inactive) in assay [4] and 0.209 in assay [10].
